From PubChem BioAssay (EPA / NIEHS)
Results filed as inconclusive are left out. The source made the active and inactive calls. Rule for the calls, unless noted: active = hit-call score of the fitted dose curve at least 0.9, where 1 is the maximum; inconclusive = response in the unintended direction; inactive = score below 0.9.

Key:
[1] = biological target: human Vitamin D Receptor (VDR), VDR (gene 7421) (UniProt P11473); assay: ATG_VDR_TRANS: Attagene TRANS-FACTORIAL HepG2 Assay for human Vitamin D Receptor (VDR) (AID 2283022)
Sequence of human Vitamin D Receptor (VDR), VDR (gene 7421) (P11473 whole entry, looked up, the tested form may be a part): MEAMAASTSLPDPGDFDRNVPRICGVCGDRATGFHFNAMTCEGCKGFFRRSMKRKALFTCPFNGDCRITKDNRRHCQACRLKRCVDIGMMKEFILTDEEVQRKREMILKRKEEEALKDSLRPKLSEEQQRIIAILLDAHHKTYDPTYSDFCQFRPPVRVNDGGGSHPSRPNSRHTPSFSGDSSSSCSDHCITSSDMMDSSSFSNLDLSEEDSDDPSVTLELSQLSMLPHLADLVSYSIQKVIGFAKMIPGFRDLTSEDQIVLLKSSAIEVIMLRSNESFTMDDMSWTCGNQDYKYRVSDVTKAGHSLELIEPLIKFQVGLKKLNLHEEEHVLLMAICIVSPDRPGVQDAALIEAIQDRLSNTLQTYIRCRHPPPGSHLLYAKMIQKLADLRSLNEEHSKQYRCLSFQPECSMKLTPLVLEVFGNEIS
Method in brief: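 Steps: transfect HepG2 with GAL4-UAS-driven reporter constructs; dose compounds 24 h; isolate RNA, reverse-transcribe, PCR-amplify with 6-FAM-labelled primer extension and HpaI digestion; quantify fragments by capillary electrophoresis relative to DMSO.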

[2] = read-out: Monokine induced gamma interferon (MIG), CXCL9 (gene 4283); assay: BSK_3C_MIG: BioMAP Diversity Plus: 3C Assay for Monokine induced gamma interferon (MIG) Biomarker Activity (AID 2283021; active = hit-call score of the fitted dose curve at least 0.9, where 1 is the maximum; inactive = score below 0.9); conditions: primary human endothelial cells (HUVEC); actives raise or lower the signal
Method in brief: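 ELISA measurement of MIG in human umbilical vein endothelial cells 24 h after treatment. Cytotoxicity tracked by SRB staining in parallel cultures; gain or loss of signal fitted relative to DMSO.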

[3] = BSK_3C_SRB: Viability Assessment in the BioMAP Diversity Plus: 3C Assay (AID 2283023; active = hit-call score of the fitted dose curve at least 0.9, where 1 is the maximum; inactive = score below 0.9;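 note: fitted both ways against DMSO so a hit may be signal rise or drop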); conditions: primary human endothelial cells (HUVEC)
Method in brief: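 Absorbance at 560 nm of sulforhodamine B-stained (0.1%) total protein served as a cytotoxicity readout in human umbilical vein endothelial cells, 24 h after chemical treatment. Signal was fitted bidirectionally relative to DMSO.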

[4] = read-out: Matrix Metallopeptidase 1 (MMP1), MMP1 (gene 4312); assay: BSK_BE3C_MMP1: BioMAP Diversity Plus: BE3C Assay for Matrix Metallopeptidase 1 (MMP1) Biomarker Activity (AID 2283024; active = hit-call score of the fitted dose curve at least 0.9, where 1 is the maximum; inactive = score below 0.9); conditions: primary human bronchial epithelial cells; actives raise or lower the signal
Method in brief: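 ELISA measurement of MMP-1 after 24 h compound exposure of primary human bronchial epithelial cells. Changes in either direction fitted relative to DMSO; parallel SRB staining checked overt cytotoxicity.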

[5] = BSK_3C_Vis: BioMAP Diversity Plus: 3C Assay for Morphology Visualization (AID 2283025; active = hit-call score of the fitted dose curve at least 0.9, where 1 is the maximum; inactive = score below 0.9;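 note: fitted both ways so gain or loss versus DMSO counts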); conditions: primary human endothelial cells (HUVEC)
Method in brief: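 Light-microscopy visualization of HUVEC cultures at 24 h post-treatment, with DMSO as baseline for bidirectional fitting.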

[6] = read-out: Pselectin, SELP (gene 6403); assay: BSK_4H_Pselectin: BioMAP Diversity Plus: 4H Assay for Pselectin Biomarker Activity (AID 2283026; active = hit-call score of the fitted dose curve at least 0.9, where 1 is the maximum; inactive = score below 0.9); conditions: primary human endothelial cells (HUVEC); actives raise or lower the signal
Method in brief: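 ELISA of surface P-selectin on HUVEC, 24 h after dosing, with parallel SRB staining (0.1% after 10% TCA fixation, 560 nm) for overt cytotoxicity. Activity fitted in both directions relative to DMSO.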

[7] = BSK_4H_SRB: Viability Assessment in the BioMAP Diversity Plus: 4H Assay (AID 2283027; active = hit-call score of the fitted dose curve at least 0.9, where 1 is the maximum; inactive = score below 0.9;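 note: cells exposed to compound for 24 h before staining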); conditions: primary human endothelial cells (HUVEC)
Method in brief: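 Cytotoxicity read-out in primary human endothelial cells: after 24 h compound exposure, cells were TCA-fixed (10%), stained with 0.1% SRB and absorbance taken at 560 nm. Values fitted in both directions relative to DMSO.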

[8] = read-out: Urokinase-type plasminogen activator receptor (uPAR), PLAUR (gene 5329); assay: BSK_4H_uPAR: BioMAP Diversity Plus: 4H Assay for Urokinase-type plasminogen activator receptor (uPAR) Biomarker Activity (AID 2283030; active = hit-call score of the fitted dose curve at least 0.9, where 1 is the maximum; inactive = score below 0.9); conditions: primary human endothelial cells (HUVEC); actives raise or lower the signal
Method in brief: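 Cell-surface uPAR ELISA signal, measured 24 h after dosing human umbilical vein endothelial cells, was analyzed with bidirectional fitting relative to DMSO. Parallel SRB staining of total protein tracked overt cytotoxicity.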

[9] = read-out: Vascular endothelial growth factor receptor 2 (Homo sapiens) (UniProt P35968); assay: BSK_4H_VEGFRII: BioMAP Diversity Plus: 4H Assay for Vascular endothelial growth factor receptor 2 (VEGFR2) Biomarker Activity (AID 2283031; active = hit-call score of the fitted dose curve at least 0.9, where 1 is the maximum; inactive = score below 0.9); conditions: primary human endothelial cells (HUVEC); actives raise or lower the signal
Method in brief: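 ELISA read-out of VEGFRII in primary human umbilical vein endothelium, taken 24 h after chemical treatment. Responses are expressed relative to DMSO, with bidirectional fitting.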

[10] = read-out: Human Leukocyte Antigen - DR isotype (HLADR), HLA-DRA (gene 3122); assay: BSK_BE3C_HLADR: BioMAP Diversity Plus: BE3C Assay for Human Leukocyte Antigen - DR isotype (HLADR) Biomarker Activity (AID 2283032; active = hit-call score of the fitted dose curve at least 0.9, where 1 is the maximum; inactive = score below 0.9); conditions: primary human bronchial epithelial cells; actives raise or lower the signal
Method in brief: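 Cell-surface HLA-DR ELISA readout at 24 h after dosing in the BE3C primary human lung bronchial epithelial system; gain or loss of signal against DMSO, with parallel sulforhodamine B staining of total protein for overt cytotoxicity.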

[11] = read-out: Vascular cell adhesion molecule 1 (VCAM1), VCAM1 (gene 7412); assay: BSK_4H_VCAM1: BioMAP Diversity Plus: 4H Assay for Vascular cell adhesion molecule 1 (VCAM1) Biomarker Activity (AID 2283033; active = hit-call score of the fitted dose curve at least 0.9, where 1 is the maximum; inactive = score below 0.9;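 note: cell-surface VCAM-1 protein measured by ELISA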); conditions: primary human endothelial cells (HUVEC); actives raise or lower the signal
Method in brief: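 VCAM-1 ELISA read 24 h after chemical dosing of HUVEC in the BioMAP 4H system, with gain or loss of signal fitted relative to DMSO. Parallel SRB staining (560 nm) checked overt cytotoxicity.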

[12] = read-out: Interferon-gamma inducible Protein 10 (IP10), CXCL10 (gene 3627); assay: BSK_BE3C_IP10: BioMAP Diversity Plus: BE3C Assay for Interferon-gamma inducible Protein 10 (IP10) Biomarker Activity (AID 2283034; active = hit-call score of the fitted dose curve at least 0.9, where 1 is the maximum; inactive = score below 0.9); conditions: primary human bronchial epithelial cells; actives raise or lower the signal
Method in brief: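 IP-10 quantified by ELISA in human primary bronchial epithelial cell cultures at 24 hours post-dosing. Gain or loss of signal fitted relative to DMSO; parallel SRB staining assessed overt cytotoxicity.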

[13] = read-out: Monokine induced gamma interferon (MIG), CXCL9 (gene 4283); assay: BSK_BE3C_MIG: BioMAP Diversity Plus: BE3C Assay for Monokine induced gamma interferon (MIG) Biomarker Activity (AID 2283035; active = hit-call score of the fitted dose curve at least 0.9, where 1 is the maximum; inactive = score below 0.9;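 note: MIG protein measured by ELISA in BE3C cultures after 24 h of dosing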); conditions: primary human bronchial epithelial cells; actives raise or lower the signal
Method in brief: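 ELISA quantified MIG after 24 h exposure of primary bronchial epithelial cultures, analysed in both directions relative to DMSO. Cytotoxicity tracked in parallel cultures by sulforhodamine B staining.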

[14] = read-out: Transforming growth factor beta 1 (TGFb1), TGFB1 (gene 7040); assay: BSK_BE3C_TGFb1: BioMAP Diversity Plus: BE3C Assay for Transforming growth factor beta 1 (TGFb1) Biomarker Activity (AID 2283036; active = hit-call score of the fitted dose curve at least 0.9, where 1 is the maximum; inactive = score below 0.9;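 note: TGF-b1 protein level measured by ELISA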); conditions: primary human bronchial epithelial cells; actives raise or lower the signal
Method in brief: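 ELISA readout of TGF-b1 from human lung bronchial epithelial primary cells, taken 24 h post-treatment. Gain or loss of signal fitted relative to DMSO baseline, with parallel SRB staining for overt cytotoxicity.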

[15] = read-out: Plasminogen activator inhibitor-1 (PAI1), SERPINE1 (gene 5054); assay: BSK_BE3C_PAI1: BioMAP Diversity Plus: BE3C Assay for Plasminogen activator inhibitor-1 (PAI1) Biomarker Activity (AID 2283037; active = hit-call score of the fitted dose curve at least 0.9, where 1 is the maximum; inactive = score below 0.9); conditions: primary human bronchial epithelial cells; actives raise or lower the signal
Method in brief: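 PAI-1 was measured by ELISA in human primary bronchial epithelial cultures 24 h after chemical dosing, with cytotoxicity checked by SRB total-protein staining in parallel cultures. Activity was fitted in both directions relative to DMSO.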

[16] = read-out: urokinase plasminogen activator (uPA), PLAU (gene 5328); assay: BSK_BE3C_uPA: BioMAP Diversity Plus: BE3C Assay for urokinase plasminogen activator (uPA) Biomarker Activity (AID 2283038; active = hit-call score of the fitted dose curve at least 0.9, where 1 is the maximum; inactive = score below 0.9;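 note: uPA protein level quantified by ELISA in cell cultures; uPA read one day after compound addition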); conditions: primary human bronchial epithelial cells; actives raise or lower the signal
Method in brief: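 Bronchial epithelial cells (human, primary); chemical 24 h; uPA by ELISA; bidirectional fit vs DMSO. SRB (0.1%, after 10% TCA fixation, 560 nm) in parallel cultures for cytotoxicity.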

[17] = read-out: Urokinase-type plasminogen activator receptor (uPAR), PLAUR (gene 5329); assay: BSK_BE3C_uPAR: BioMAP Diversity Plus: BE3C Assay for Urokinase-type plasminogen activator receptor (uPAR) Biomarker Activity (AID 2283039; active = hit-call score of the fitted dose curve at least 0.9, where 1 is the maximum; inactive = score below 0.9;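 note: cells exposed to compound for one day before measurement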); conditions: primary human bronchial epithelial cells; actives raise or lower the signal
Method in brief: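 uPAR levels were measured by ELISA after 24 h compound treatment of primary human bronchial epithelial cells, fitted in both directions relative to DMSO. Parallel SRB staining served as the cytotoxicity read-out.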

[18] = read-out: Interleukin-6 (IL6), IL6 (gene 3569); assay: BSK_CASM3C_IL6: BioMAP Diversity Plus: CASM3C Assay for Interleukin-6 (IL6) Biomarker Activity for (AID 2283040; active = hit-call score of the fitted dose curve at least 0.9, where 1 is the maximum; inactive = score below 0.9); conditions: primary human coronary artery smooth muscle cells; actives raise or lower the signal

COc1ccccc1N=Nc1c(S(=O)(=O)O)cc2cc(S(=O)(=O)O)cc(NC(C)=O)c2c1O
outcome [1]: inactive

O=Cc1ccccc1S(=O)(=O)O
outcome [1]: inactive

O=C(O)COCC(=O)O
outcome [1]: inactive

CS(=O)(=O)OCCCCOS(C)(=O)=O
outcome [2]: inactive
outcome [3]: inactive
outcome [4]: inactive
outcome [5]: inactive
outcome [6]: inactive
outcome [7]: inactive
outcome [8]: inactive
outcome [9]: inactive
outcome [10]: inactive
outcome [11]: inactive
outcome [12]: inactive
outcome [13]: inactive
outcome [14]: inactive
outcome [15]: inactive
outcome [16]: inactive
outcome [17]: inactive
outcome [18]: inactive

C=Cc1ccncc1
outcome [1]: inactive

CCCCCCCC(=O)OCCCCCC
outcome [1]: inactive

CCCCCCCCN1CCCC1=O
outcome [1]: inactive

ClC(c1ccccc1)(c1ccccc1)c1ccccc1
outcome [1]: inactive

CC(C)CC(C)CC(O)CC(C)C (centres undefined)
outcome [1]: inactive

O=C1NC2NC(=O)NC2N1 (centres undefined)
outcome [1]: inactive

C=CCOC(=O)CCCCCC
outcome [1]: inactive

CC(=O)C(C)O (centres undefined)
outcome [1]: inactive

CCN(CCC#N)c1ccc(N=Nc2ccc([N+](=O)[O-])cc2)cc1
outcome [1]: inactive

CC(O)C1CCCCC1 (centres undefined)
outcome [1]: inactive

CC1(C)O[C@@H]2C[C@H]3[C@@H]4CCC5=CC(=O)C=C[C@]5(C)[C@@]4(F)[C@@H](O)C[C@]3(C)[C@]2(C(=O)CO)O1
outcome [1]: inactive

C=C[Si]1(C)O[Si](C)(C=C)O[Si](C)(C=C)O[Si](C)(C=C)O1 (centres undefined)
outcome [1]: inactive

c1ccc(CN(Cc2ccccc2)Cc2ccccc2)cc1
outcome [1]: inactive

CCCCC(CC)C(=O)OC(C)C (centres undefined)
outcome [1]: inactive

O=C(O)c1cc(C(=O)O)cc([N+](=O)[O-])c1
outcome [1]: inactive

CN1CCOCC1
outcome [1]: inactive

OC[C@H]1O[C@@H](Oc2ccc(O)cc2)[C@H](O)[C@@H](O)[C@@H]1O
outcome [1]: inactive

CCCC(=O)c1ccccc1
outcome [1]: inactive

O=C1OC(=O)c2c(Br)c(Br)c(Br)c(Br)c21
outcome [1]: inactive

CC(C)NCC(O)COc1ccc(CC(N)=O)cc1 (centres undefined)
outcome [1]: inactive

C[C@H]1C[C@@H](O)CC(C)(C)C1
outcome [1]: inactive

CCCOCCO
outcome [1]: inactive

CCCCCC(=O)CC
outcome [1]: inactive

C=C(C)C1CC=C(C)C(=O)C1 (centres undefined)
outcome [1]: inactive
